Source: PubChem BioAssay
Fh CTSL1 inh = Fasciola hepatica cathepsin L1 inhibitors, primary screen, counter-screen for PFM18AAP inhibitor project, biochemical, QFRET, fluorogenic peptide substrate | actives 0.49% (n = 300,000) | recombinant F. hepatica cathepsin L1, Z-Leu-Arg-MCA fluorescence | inhibition, % at 5.96 µM | AID 1906, 2009;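 active means inhibition above the mean of all tested compounds plus 3 SD, set per screening campaign, cut at about 17% in these data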;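 further: 0% = plate median of test compound wells and 100% = 1 µM Z-Phe-Ala-diazomethylketone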
HNF4A DNA FP = change in binding of human HNF4A to DNA, primary screen, biochemical, fluorescence polarization, FITC-DNA; actives 0.3% (n = 360,000); Hepatocyte nuclear factor 4-alpha (Homo sapiens), P41235; AID 1224865, 2016; activity change, % at 10 µM; 1 h; in the data active means activity change above about 30%, passing the limit was not always enough
TPT1 inh = Candida albicans TPT1 enzyme inhibitors, primary screen, biochemical, fluorescence polarization; recombinant caTPT1, FP RNA substrate dephosphorylation; tRNA 2'-phosphotransferase TPT1 (Candida albicans SC5314); AID 1962, 2009; inhibition, % at 5 µM; actives 0.81% (n = 300,000);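 active means inhibition above the mean of all tested compounds plus 3 SD, set per screening campaign, cut at about 24% in these data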;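 further: plate controls were DMSO alone for no effect and ferristatin control at 100 nM for full effect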
PHOSPHO1 inh = PubChem AID 1565; recombinant PHOSPHO1, absorbance phosphatase assay; inhibition, % at 13.3 µM; actives 1.1% (n = 290,000); in the data active means inhibition above about 60%
Target sequence (Q8TCT1 whole entry, looked up): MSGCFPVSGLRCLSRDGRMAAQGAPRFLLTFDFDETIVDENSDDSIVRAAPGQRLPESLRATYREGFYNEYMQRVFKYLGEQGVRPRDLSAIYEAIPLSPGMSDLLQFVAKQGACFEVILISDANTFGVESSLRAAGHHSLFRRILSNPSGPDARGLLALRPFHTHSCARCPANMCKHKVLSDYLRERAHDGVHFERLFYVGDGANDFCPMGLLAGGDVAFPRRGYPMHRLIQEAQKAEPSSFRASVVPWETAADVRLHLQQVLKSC
NRP1-CendR mod = modulators of CendR peptide binding to NRP-1, primary screen, biochemical, fluorescence polarization, uHTS | inhibition, % at 25 µM | FAM-RPARPAR peptide binding to NRP-1 | Neuropilin-1 (Homo sapiens), O14786 | actives 0.85% (n = 360,000);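 active means inhibition or corrected inhibition above about 18%, plus a signal ratio from 0.5 to 1.5, limit read from the data, passing the limit was not always enough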
Rpn11 block = Rpn11 (PSMD14) deubiquitinase inhibitors, primary screen, biochemical, fluorescence polarization, uHTS. human 26S proteasome, Ub4-pepOG fluorescence polarization; 20S core pre-blocked with epoxomicin. inhibition, % at 20 µM. actives 0.59% (n = 360,000). AID 588493, 2011;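 active means inhibition at 20 µM, scaled to each plate's controls, above about 33%, limit read from the data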
Target sequence (O00487 whole entry, looked up): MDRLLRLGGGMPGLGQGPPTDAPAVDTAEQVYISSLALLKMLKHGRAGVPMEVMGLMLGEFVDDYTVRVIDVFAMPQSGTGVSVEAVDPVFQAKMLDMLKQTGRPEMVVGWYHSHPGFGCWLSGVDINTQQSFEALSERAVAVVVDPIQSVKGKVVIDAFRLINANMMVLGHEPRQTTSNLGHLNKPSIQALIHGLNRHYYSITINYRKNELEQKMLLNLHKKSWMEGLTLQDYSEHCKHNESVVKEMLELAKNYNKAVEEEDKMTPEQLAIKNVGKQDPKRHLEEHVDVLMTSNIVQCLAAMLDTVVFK
HNF4A confirm = change in HNF4A binding to DNA, retest, confirmation, biochemical, fluorescence polarization, FITC-DNA; shares compounds with HNF4A DNA FP; 1 h; activity change, % at 12.5 µM; actives 99% (n = 210); call rule not given here
Starred values were filed as active, the others as inactive; x = not tested or not shown. Hits are enriched below; roughly 3.3% of the tested compounds scored in any of these assays.

SMILES | Fh CTSL1 inh | HNF4A DNA FP | TPT1 inh | PHOSPHO1 inh | NRP1-CendR mod | Rpn11 block | HNF4A confirm
CN1C(=O)C2(c3ccccc31)C1CCCC=C1C(C#N)=C(N)C2(C#N)C#N (centres undefined) | 3 | 0 | 2 | 15 | -10 | 0 | x
COc1ccc(OCCNc2cc(Cl)ccc2[N+](=O)[O-])cc1 | 1 | 51* | 4 | -21 | -162 | x | 67*
CC1CCN(c2ccc3c(c2)S(=O)(=O)c2cccc(C(=O)NC[C@@H]4CCCO4)c2C3=O)CC1 | x | 54* | x | x | -136 | x | 62*
N#C/C(=C/C1=C(N2CCOCC2)C(=C/c2cccc([N+](=O)[O-])c2)/CC1)C(=O)Nc1ccccc1F | x | 49* | x | x | -76 | 35 | 65*
Cc1ccc(Nc2nc(Cl)c(C=O)s2)cc1Cl | -2 | 44* | 13 | 28 | -86 | x | 44*
O=C(OCC(=O)N1CCc2ccccc21)c1cccc(S(=O)(=O)N2CCCc3ccccc32)c1 | 0 | 0 | -1 | -15 | 0 | -3 | x
COc1ccc(Cl)cc1NC(=O)COC(=O)C1CCCCC1 | x | -5 | x | x | -4 | -3 | x
C=CCNC(=O)c1cc(-c2ccccc2)sc1N | x | 11 | x | x | -18 | x | x
N#C/C(=C/c1ccc(-c2ccc([N+](=O)[O-])cc2)o1)c1nnc(N2CCOCC2)n1-c1ccccc1 | x | 48* | x | x | -72 | 27 | 38*
COc1cccc(NC(=O)CN(C)CC(=O)Nc2ccc3c(c2)OCO3)c1 | x | 0 | x | x | 13 | 2 | x
Cn1c(=O)oc2cc(S(=O)(=O)N3CCc4ccccc43)ccc21 | 4 | -1 | 6 | 16 | -15 | 2 | x
CC1N(C)c2cc(NC(=O)c3ccco3)ccc2C1(C)C (centres undefined) | -1 | 52* | 3 | 29 | -115 | x | 41*
N#Cc1cc(Oc2ccc3ccccc3c2)c(-n2nnc3ccccc32)cc1C#N | 6 | 62* | 1 | 4 | -3 | 1 | 36*
N#CC1=C(N)N(c2ccc(F)cc2)C2=C(C1c1ccc(O)cc1)S(=O)(=O)CC2 (centres undefined) | x | 55* | x | -70 | -185 | x | 52*
COC(=O)c1cc(C(=O)c2cc(F)ccc2O)cn2c(=O)c3c(C)c(C)sc3nc12 | 0 | 68* | 5 | 12 | -140 | 32 | 66*
CC(=O)N(C)C1=C(N2CCOCC2)C(=O)c2ccccc2C1=O | 13 | -1 | -3 | 48 | -4 | 10 | x
CC1CCN(c2ccc3c(c2)S(=O)(=O)c2cccc(C(=O)NC4CC4)c2C3=O)CC1 | x | 43* | x | x | -79 | 31 | 36*
CCOc1ccccc1NC(=O)CC1(CC(=O)N2CCOCC2)CCCC1 | x | 3 | x | x | 3 | -6 | x
O=C(N/N=C/c1coc2ccccc2c1=O)c1cc(Br)ccc1O | 1 | 46* | 3 | 34 | 70 | 19 | 35*
CCCCNc1c(-c2cccc(OC)c2)nc2nc(C)cc(C)n12 | x | 2 | x | x | -6 | x | x
C#CCOCCOCCOCCNc1nc(N2CCN(C(=O)[C@H](CCCCN)n3cc(CN)nn3)CC2)nc(N2CCN(C(=O)[C@H](CCC(=O)O)n3cc([C@@H](N)CCCCN)nn3)CC2)n1 | x | 92* | x | x | 0 | -2 | 123*
CCOc1cccc(NC(=O)C2CC(=O)N(c3ccc(F)cc3)C2)c1 (centres undefined) | 0 | 5 | 0 | 20 | 2 | -6 | x
O=C1CSc2ccc(S(=O)(=O)N3CCN(c4ccccc4)CC3)cc2N1 | -4 | 6 | 2 | 33 | 8 | -6 | x
Cc1ccc(NC(=O)NCCN2CCN(c3ccccc3)CC2)cc1Cl | 2 | 2 | 0 | 11 | -10 | 4 | x
CCCCNc1c(-c2cc3ccccc3o2)nc2nc(C)cc(C)n12 | x | 45* | x | x | -82 | x | 37*
SMILES | Fh CTSL1 inh | HNF4A DNA FP | TPT1 inh | PHOSPHO1 inh | NRP1-CendR mod | Rpn11 block | HNF4A confirm
O=C(N/C(=C\c1ccc(-c2ccccc2)o1)C(=O)N1CCOCC1)c1ccccc1 | x | 6 | x | 43 | 21 | -10 | x
C#CCOCCOCCOCCNc1nc(N2CCN(C(=O)CCCCCCCCCCNC(=O)[C@H](CCCCN)n3cc(CCO)nn3)CC2)nc(N2CCN(C(=O)CCCCCCCCCCNC(=O)[C@H](CCCCN)n3cc(CCCC(=O)O)nn3)CC2)n1 | -4 | 48* | -1 | x | 4 | -15 | 66*
CSC1=NSC2=NC(=O)/C(=C\c3cccs3)C(=N)N12 | 4 | -2 | 2 | -3 | -13 | -6 | x
COc1c(C)cc(C(=O)C2CCCN(C(=O)c3ccc4cc[nH]c4c3)C2)cc1C (centres undefined) | 2 | 2 | 1 | -24 | -2 | -1 | x
COC(=O)c1cc2occc2n1Cc1c(F)cccc1Cl | x | x | x | 38 | x | x | x
COc1ccc(C2CC(c3ccccc3)=NN2S(=O)(=O)c2ccccc2)cc1 (centres undefined) | 0 | 77* | 0 | 32 | -194 | 29 | 59*
CCn1c2ccccc2c2nnc(SCC(=O)Nc3c(C)n(C)n(-c4ccccc4)c3=O)nc21 | 9 | 0 | -5 | 30 | -2 | 5 | x
Cc1cccc(NC(=O)c2sc3nc(-c4ccc(F)cc4)cn3c2C)n1 | -1 | 37* | 24 | 55 | -118 | x | 38*
O=C1c2cc(O)c(O)cc2OC(c2ccc(O)c(O)c2)C1O (centres undefined) | x | 0 | x | x | -20 | -7 | x
CC1(C)CC(=O)C2=C(C1)Nc1ccccc1NC2c1cccc(F)c1 (centres undefined) | x | 5 | x | 14 | -12 | -3 | x
